Only some compounds are listed: those with a hit (about 6.2% of all), similar ones and a draw of the others.
HCMV inh: human cytomegalovirus inhibition. 4.5% of 410,000 active. HFF cells, HCMV-luciferase reporter, 72 h; stronger effect = lower value. activity change, negative = inhibition, % at 57.5 µM; in the data active = activity change below about -60%; inconclusive = no clear call, values can overlap the other calls; inactive = above about -39%
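Screen run at 2 compound doses on HFFs infected with reporter HCMV, MOI 1 PFU/cell. Luciferase activity from cell lysates at 72 h post infection gave inhibition relative to buffer-only and Salinomycin wells.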
Marburg entry inh: blocks Marburg virus binding to or entry into cells | Marburg virus pseudotyped entry inhibition, cell reporter | Potency, µM (titrated, usually from 37.8 µM), for the others: at the top dose activity change, negative = inhibition, actives largely listed as inhibitors | 1.8% of 300,000 active; calls by dose curve; tested in HEK293 cells; note: potency is the fitted concentration of half-maximal effect
Lassa entry inh: inhibitors of Lassa virus binding or cell entry. Lassa virus pseudotype entry inhibition, cell reporter. Potency, µM (series often up to 37.9 µM), for the others: at the top dose activity change, negative = inhibition, most hits filed as inhibitors. 1.2% of 300,000 active. AID 540256; calls by dose curve; tested in HEK293 cells; note: potency is the fitted concentration of half-maximal effect; nearly all actives have a fitted effect of over 50% in size
FMDV antiviral: antivirals against foot and mouth disease virus; 1.2% of 410,000 active; FMDV antiviral cell-based qHTS; Potency, µM (doses to about 57.9 µM), for the others: top-dose activity change, negative = inhibition, actives largely listed as inhibitors; calls by dose curve; tested in HEK293T cells; note: read-out not given here; potency is the fitted concentration of half-maximal effect; nearly all actives have a fitted effect of over 45% in size
An asterisk follows results filed as active; u = inconclusive; x = no result given; [ ] = remark or other dose. % is set by controls: 0 for no effect and ±100 for the full control effect.

SMILES | HCMV inh | Marburg entry inh | Lassa entry inh | FMDV antiviral
O=C1c2cccc3c([N+](=O)[O-])ccc(c23)C(=O)N1O | 15.1 | x | x | u
CCOc1ccc(NC(=O)c2cccc(OC(=S)N3CCOCC3)c2)cc1 | -67.8* | -18.2%[46.1 µM] | -0.4% | -5.9%
Cc1c(Cl)ccc2sc(N3CCN(C(=O)CCS(=O)(=O)c4ccc(F)cc4)CC3)nc12 | -70.2* | x | u | 11.2µM*
O=C(/C=C/c1ccccc1)Nc1nc(-c2ccncc2)cs1 | -62.6* | u | u | 12.6µM*
COc1ccc(OCc2nnnn2-c2ccccc2)cc1 | -37.5 | -0.3% | 3.2% | 1.0%
O=C1C2CCCCC2C(=O)N1c1nccs1 (configuration not stated) | 21.9 | 9.4%[46.1 µM] | 5.3%[46.1 µM] | -12.4%
S=C(NCCc1ccc(Cl)cc1)NC1CCCC1 | -69.4* | x | x | 50.2%
CC1=Nc2cc(C(=O)NCc3ccco3)ccc2Sc2ccc(C)cc21 | -92.2* | -41.2% | u | 7.4%
CCCc1ccc(OCc2nc(-c3ccc(NC(=O)c4ccco4)cc3)no2)cc1 | u | u | 10µM* | 21.1%
Cc1cc(=O)n(C(C)(C)C)c(=O)n1Cc1ccccc1 | -38.6 | x | x | -19.5%
O=[N+]([O-])c1ccc(N2CCCCCC2)c2nonc12 | -16.8 | -23.8%[46.1 µM] | u | -6.9%
CC1=NN(C(=O)c2ccccc2C)C(O)(c2ccc(Cl)cc2)C1 (configuration not stated) | -9.6 | -24.9%[46.1 µM] | 6.4%[46.1 µM] | -11.1%
O=C(c1cc(-c2ccccn2)nc2c(Cl)cccc12)N1CCN(S(=O)(=O)c2ccccc2)CC1 | 118.5 | -44.6% | -18.8% | 0.0%
Cc1sc2nc(CN3CCCC3)nc(NCc3ccncc3)c2c1C | 37.5 | u | 7.8% | 14.7%
Cc1cccnc1C(NC(=O)C1CCN(Cc2ccccc2)CC1)c1ccc(F)cc1 (configuration not stated) | -61.7* | x | x | -10.4%
COc1cc(C(=O)NCC(=O)N/N=C(C)\C=C\c2ccccc2)cc(OC)c1OC | -72.6* | -23.3%[46.1 µM] | -11.2%[46.1 µM] | -4.9%
Cc1ccc2nc(/C(C#N)=C\c3ccc([N+](=O)[O-])o3)[nH]c2c1 | -103.1* | 18.3µM* | 3.26µM* | u
CC1(C)CC(=O)C2=C(C1)NC(SCC(=O)Nc1ccccc1)=C(C#N)C2c1ccco1 (configuration not stated) | u | 14.1µM* | u | -1.4%
COc1ccc(-n2c(SCC(=O)NCC3CCCO3)nc3c([nH]c4ccccc43)c2=O)cc1OC (configuration not stated) | 57.0 | x | x | -9.9%
CC[C@H](OC(C)=O)C(C[C@H](C)N(C)C)(c1ccccc1)c1ccccc1 | -86.5* | x | x | -23.1%
Cc1ccc(NC(=O)c2cc(-c3ccc4c(c3)OCO4)on2)cc1 | u | 1.3% | u | 9.5%
c1ccc(-c2csc(Nc3ccc4c(c3)OCCO4)n2)cc1 | 54.1 | u | 10µM* | -18.9%
CCN(CC)S(=O)(=O)c1ccc(OC)c(NC(=S)Nc2cc(C)ccc2C)c1 | x | 4.4% | -1.4% | x
CCN(CC)C(=O)Oc1ccc2ccccc2c1Br | -88.9* | u | u | 18.3%
O=C(Nc1nc2ccc(F)cc2s1)c1ccccn1 | -97.6* | u | u | 11.2µM*
SMILES | HCMV inh | Marburg entry inh | Lassa entry inh | FMDV antiviral
O=[N+]([O-])c1cc(Cl)cc2c1nc(NCCO)c1ccccc12 | -94.9* | u | -9.1%[46.1 µM] | -7.2%
CCOc1ncccc1C(=O)OCC(=O)Nc1ccc(-c2nc3ccc(C)cc3s2)cc1 | -9.0 | 12.6µM* | u | -4.6%
Cc1ccc(C(=O)c2cc3ccccc3o2)cc1C | 76.0 | -7.7% | u | 17.5%
COc1ccc(NC(=O)CC2C(=O)N(c3ccc(OC)cc3)C(=O)N2CCc2cccs2)cc1 (configuration not stated) | -34.2 | -19.0% | 9.2µM* | 14.5%
Cc1cc(C(C)(C)C)c(O)c(C)c1CC1=NCCN1 | -11.2 | 15.8µM* | -32.8% | -0.7%
CCc1ccc(NC(=O)CSC2=C(C#N)C(c3ccc4c(c3)OCO4)CC(=O)N2)cc1 (configuration not stated) | -77.0* | -2.5% | 0.0% | x
Nc1ncc(Br)cc1S(=O)(=O)NCCC(=O)NCc1ccc(F)cc1 | u | 28.8%[46.1 µM] | 9.6%[46.1 µM] | 30.4%
CN(c1ccc(OCC(=O)N2CCCCC2)cc1)S(=O)(=O)c1cccs1 | -8.2 | 0.1% | u | -11.6%
c1ccc(CNc2c3c(nc4ncnn24)CCC3)cc1 | -37.6 | -1.4% | 7.4% | -12.0%
COc1ccc2nc(NC(=O)CN3CCN(C)CC3)sc2c1 | 167.2 | 2.9% | 6.4% | 23.4%
O=c1[nH]nc(-c2ccc(NCCO)c([N+](=O)[O-])c2)c2ccccc12 | -29.0 | -18.1%[46.1 µM] | -12.9%[46.1 µM] | -12.0%
CC(C)c1ccc(-c2noc(SCC(=O)N3CCN(c4ccc(F)cc4)CC3)n2)cc1 | -11.9 | x | 20.8%[46.1 µM] | 37.2%
O=C1C2=C(Nc3ccccc3SC2c2ccco2)c2ccccc21 (configuration not stated) | 29.4 | u | u | 0.0%
O=C(Cc1ccccc1)N1CCc2[nH]nc(-c3ccccc3)c2C1 | -9.1 | u | 11.2µM* | -8.6%
O=C(NCc1ccc(Cl)cc1)N1CCN(S(=O)(=O)c2ccccc2)CC1 | -66.6* | -15.7%[46.1 µM] | u | -5.9%
COc1ccccc1Nc1nn2c(=O)c3ccc(C(=O)NCc4ccc(F)cc4)cc3nc2s1 | -90.2* | x | u | u
CCN(CC)CCN(C(=O)c1cc2ccccc2cc1OC)c1nc2ccc(OC)cc2s1 | -25.7 | x | x | -18.6%
CCn1cc(CNC(=O)CSc2nc(-c3ccc(OC)c(OC)c3)cc(C(F)(F)F)n2)c(C)n1 | 36.9 | 2.4% | u | -5.9%
CN(C(=O)CSc1nc2ccc(NC(=O)c3cccc(F)c3)cc2s1)c1ccccc1 | -74.6* | u | -26.2%[46.1 µM] | u
Nc1cc2c(cc1Br)[nH]c(=O)c1ccccc12 | -89.0* | u | u | -23.8%
COc1ccc(CNc2nc(-c3ccco3)nn2C(=O)c2ccccc2Cl)cc1 | 128.2 | 17.9%[46.1 µM] | u | 20.0%
CCCCN(C(=O)c1cccc(S(=O)(=O)N2CCN(C)CC2)c1)c1c(N)n(CC(C)C)c(=O)[nH]c1=O | -23.0 | 29.6%[46.1 µM] | 29.2% | -9.9%
CC(=O)C[C@@H](O)CC(=O)[C@@H]1OC(=O)CCCCCc2ccccc21 | 1.1 | x | x | -11.0%
COc1ccc(CN(CC(=O)NCCc2ccccc2)C(=O)CCC(=O)Nc2ccccn2)cc1 | 28.8 | 12.9%[46.1 µM] | 5.7% | -1.1%
